Measured values taken from PubChem BioAssay (NCATS).
Results filed as inconclusive are left out. Where a call stands in place of a potency, no number is given. Active and inactive are the calls of the source. Calls come from the whole dose curve; as a rule, active = well fitted inhibition curve with a large enough effect; inconclusive = small, poorly fitted or top-dose-only effect; inactive = flat fitted curve, though single readings scatter.

Columns and labels:
Assay in all cases: qHTS profiling for inhibitors of Plasmodium falciparum proliferation (AID 504749); note: nearly all actives have a fitted effect of over 60% in size
Settings in all cases: P. falciparum in erythrocytes, SYBR Green DNA, 72 h; series mostly up to 28.7 µM
CP291 = system: CP291
Outline: (§1)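 Fluorescence of SYBR Green-bound parasite DNA, read at 485/535 nm, served as the growth measure. Infected erythrocytes were cultured with compound 72 h; artemisinin (0.29 uM) and DMSO wells defined the normalization range.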

CP297 = system: CP297
Outline: as §1

CP305 = system: CP305
Outline: as §1

CP315 = system: CP315
Outline: as §1

CP325 = system: CP325
Outline: as §1

CP329 = system: CP329
Outline: as §1

CP335 = system: CP335
Outline: as §1

DFO2036 = system: DFO2036
Outline: as §1

DIV14 = system: DIV14
Outline: as §1

DIV17 = system: DIV17
Outline: as §1

DIV30 = system: DIV30
Outline: as §1

Dd2 = system: Dd2
Outline: as §1

ECU = system: ECU
Outline: as §1

FAB9 = system: FAB9
Outline: as §1

GB4 = system: GB4
Outline: as §1

HB3 = system: HB3
Outline: as §1

ICS = system: ICS
Outline: as §1

JCK = system: JCK
Outline: as §1

P93_24 = system: P93_24
Outline: as §1

N140 = system: N140
Outline: as §1
Potency is the fitted concentration of half-maximal effect.

SMILES	Potency (CP291)	Potency (CP297)	Potency (CP305)	Potency (CP315)	Potency (CP325)	Potency (CP329)	Potency (CP335)	Potency (DFO2036)	Potency (DIV14)	Potency (DIV17)	Potency (DIV30)	Potency (Dd2)	Potency (ECU)	Potency (FAB9)	Potency (GB4)	Potency (HB3)	Potency (ICS)	Potency (JCK)	Potency (P93_24)	Potency (N140)
CC(C)NNC(=O)c1ccncc1	inactive	inactive	inactive	inactive	inactive	inactive	inactive	7.94 µM (active)	inactive	inactive	inactive	inactive	inactive	inactive	inactive	inactive	inactive	inactive	inactive	–
Nc1nc(N)c2nc(-c3ccccc3)c(N)nc2n1	inactive	inactive	inactive	inactive	inactive	inactive	–	inactive	inactive	inactive	inactive	inactive	2.82 µM (active)	3.16 µM (active)	1.35 µM (active)	inactive	inactive	inactive	inactive	inactive
C[C@]12CCC(=O)C=C1CC[C@@H]1[C@@H]2CC[C@@]2(C)[C@H]1CC[C@]2(O)C(=O)CO	inactive	inactive	inactive	inactive	inactive	inactive	inactive	inactive	inactive	inactive	inactive	inactive	inactive	inactive	inactive	inactive	–	inactive	inactive	inactive
CC[N+](C)(C)c1cccc(O)c1	inactive	inactive	inactive	inactive	inactive	inactive	inactive	inactive	inactive	–	inactive	inactive	inactive	inactive	inactive	inactive	inactive	inactive	inactive	inactive
COC(=O)[C@H]1[C@H]2C[C@@H]3c4[nH]c5cc(OC)ccc5c4CCN3C[C@H]2C[C@@H](OC(=O)c2cc(OC)c(OC)c(OC)c2)[C@@H]1OC	15.1 µM (active)	3.38 µM (active)	–	16.9 µM (active)	13.5 µM (active)	13.5 µM (active)	8.49 µM (active)	–	1.69 µM (active)	1.51 µM (active)	1.07 µM (active)	12.6 µM (active)	5.01 µM (active)	–	13.5 µM (active)	11.2 µM (active)	3.55 µM (active)	–	10 µM (active)	3.98 µM (active)
C[N+](C)(C)CCCCCCCCCC[N+](C)(C)C	3.38 µM (active)	4.78 µM (active)	4.26 µM (active)	4.26 µM (active)	3.38 µM (active)	3.38 µM (active)	1.9 µM (active)	4.47 µM (active)	1.07 µM (active)	1.69 µM (active)	4.26 µM (active)	3.16 µM (active)	10 µM (active)	5.01 µM (active)	3.01 µM (active)	1.58 µM (active)	2.24 µM (active)	11.2 µM (active)	2.51 µM (active)	2.82 µM (active)
CCCCNc1ccc(C(=O)OCCN(C)C)cc1	inactive	inactive	inactive	inactive	–	–	inactive	–	–	–	inactive	inactive	inactive	inactive	inactive	inactive	inactive	inactive	inactive	inactive
Brc1c(NC2=NCCN2)ccc2nccnc12	inactive	inactive	inactive	inactive	inactive	inactive	–	inactive	–	–	inactive	inactive	–	inactive	12 µM (active)	–	3.98 µM (active)	inactive	11.2 µM (active)	–
CCCCNc1c(C(=O)OCC)c(C)nc2c1cnn2CC	inactive	inactive	inactive	inactive	inactive	inactive	–	inactive	inactive	–	inactive	inactive	inactive	inactive	inactive	inactive	–	inactive	inactive	inactive
Cc1ccc(Cl)c(Nc2ccccc2C(=O)O)c1Cl	inactive	inactive	inactive	–	inactive	inactive	inactive	inactive	inactive	inactive	inactive	inactive	inactive	inactive	inactive	inactive	inactive	inactive	inactive	inactive
C#CCN(C)CCCOc1ccc(Cl)cc1Cl	inactive	inactive	inactive	inactive	inactive	inactive	inactive	inactive	inactive	–	inactive	inactive	inactive	inactive	inactive	inactive	inactive	inactive	inactive	inactive
CC(=O)OCC1=C(C(=O)O)N2C(=O)[C@@H](NC(=O)Cc3cccs3)[C@H]2SC1	inactive	inactive	inactive	inactive	inactive	inactive	inactive	inactive	inactive	inactive	inactive	inactive	inactive	inactive	inactive	inactive	inactive	inactive	inactive	inactive
CCNC(=O)N1CCN(CCCC(c2ccc(F)cc2)c2ccc(F)cc2)CC1	6.01 µM (active)	6.01 µM (active)	6.01 µM (active)	6.75 µM (active)	2.13 µM (active)	–	1.9 µM (active)	2.51 µM (active)	7.57 µM (active)	13.5 µM (active)	6.75 µM (active)	2 µM (active)	2.51 µM (active)	3.98 µM (active)	10.7 µM (active)	4.47 µM (active)	2.82 µM (active)	10 µM (active)	2 µM (active)	2.82 µM (active)
CCN(CC)CC(=O)Nc1c(C)cccc1C	inactive	inactive	inactive	inactive	inactive	inactive	inactive	inactive	inactive	inactive	inactive	inactive	inactive	inactive	inactive	inactive	inactive	inactive	inactive	inactive
CC(=O)Nc1nnc(S(N)(=O)=O)s1	inactive	inactive	inactive	inactive	inactive	inactive	inactive	inactive	–	inactive	inactive	inactive	inactive	inactive	inactive	inactive	inactive	inactive	inactive	inactive
CC(C(=O)O)c1ccc(CC2CCCC2=O)cc1 (stereo not given)	inactive	inactive	inactive	inactive	inactive	inactive	inactive	inactive	inactive	inactive	inactive	inactive	inactive	inactive	inactive	inactive	inactive	inactive	inactive	inactive
CNC1(C)C2CCC(C2)C1(C)C (stereo not given)	inactive	inactive	inactive	inactive	inactive	inactive	–	inactive	inactive	inactive	inactive	–	inactive	inactive	10.7 µM (active)	inactive	inactive	inactive	inactive	inactive
OCCN1CCN(CCCN2c3ccccc3C=Cc3ccccc32)CC1	12 µM (active)	12 µM (active)	10.7 µM (active)	–	8.49 µM (active)	–	6.75 µM (active)	11.2 µM (active)	1.2 µM (active)	1.69 µM (active)	6.75 µM (active)	4.47 µM (active)	2.82 µM (active)	–	6.75 µM (active)	8.91 µM (active)	4.47 µM (active)	–	7.94 µM (active)	3.55 µM (active)
NC1=NCC2c3ccccc3Cc3ccccc3N12 (stereo not given)	inactive	inactive	inactive	inactive	inactive	–	–	inactive	–	13.5 µM (active)	inactive	inactive	inactive	inactive	–	inactive	–	inactive	inactive	inactive
CCn1cc(C(=O)O)c(=O)c2cc3c(cc21)OCO3	inactive	inactive	inactive	inactive	inactive	inactive	inactive	inactive	inactive	–	inactive	inactive	inactive	inactive	inactive	inactive	inactive	inactive	inactive	inactive
C[n+]1cc2c3c(ccc2c2ccc4cc5c(cc4c21)OCO5)OCO3	inactive	inactive	–	inactive	–	inactive	inactive	inactive	–	inactive	inactive	inactive	inactive	inactive	–	inactive	inactive	inactive	inactive	inactive
O=C1CC2(CCCC2)CC(=O)N1CCCCN1CCN(c2ncccn2)CC1	inactive	inactive	inactive	inactive	inactive	inactive	inactive	inactive	–	–	inactive	inactive	–	inactive	–	inactive	inactive	inactive	inactive	inactive
COC(=O)[C@@H](N)Cc1ccc(O)c(O)c1	inactive	inactive	inactive	inactive	inactive	inactive	–	inactive	–	–	inactive	inactive	inactive	inactive	–	inactive	inactive	inactive	inactive	inactive
